Test systems include SK-MEL-2 melanoma; EKVX NSCLC; SN12C renal; UO-31 renal; TK-10 renal; ACHN renal; CAKI-1 renal; CCRF-CEM leukemia; MOLT-4 leukemia; SR leukemia; RPMI-8226 leukemia; OVCAR-8 ovarian; OVCAR-5 ovarian; OVCAR-4 ovarian; SK-OV-3 ovarian; IGROV1 ovarian; OVCAR-3 ovarian; HS 578T breast; NCI/ADR-RES ovarian.
Common to all, as to assay: NCI-60 one-dose screen, 48 h (100 = growth as untreated, 0 = no growth, -100 = all killed)
Holding throughout (settings): 10 µM unless noted

Molecules are shown by their SMILES. Compounds without any hit were thinned out: in the full panel of roughly 83,000, 20% have a hit.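 96-well plates, one dose, 48 hours. Percent growth reported; active if below 10.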 A number with no mark means an inactive call. Active and inactive are the calls of the source.

For eight compounds, growth results are on record in PubChem BioAssay (NCI).

For the compound `COc1ccc(C(=O)C2OC3=C(C(=O)CC(C)(C)C3)C2c2cccc(Oc3ccccc3)c2)cc1` (configuration not stated), the growth was 93.4% in the assay with SK-MEL-2 melanoma; 85% in the assay on EKVX NSCLC; 89.5% in the assay with SN12C renal; 74% in the assay on UO-31 renal; 91.5% in the assay on TK-10 renal; 91.8% in the assay on ACHN renal. Also, the growth with CAKI-1 renal is 81.7%; in the assay on CCRF-CEM leukemia, 84%; with MOLT-4 leukemia, 83.4%; with SR leukemia it was 71.2%; in the assay on RPMI-8226 leukemia, 85.7%; in the assay on OVCAR-8 ovarian, 88.9%. The growth in the assay on OVCAR-5 ovarian was 97.6%; with OVCAR-4 ovarian, 86.3%; in the assay with SK-OV-3 ovarian it was 91.4%; in the assay on IGROV1 ovarian, 95.9%; with OVCAR-3 ovarian, 103%; with HS 578T breast it was 93.4%. The growth with NCI/ADR-RES ovarian was 92.7%.
For the compound `C=C(C)[C@@H]1CCC[C@]2(C(=O)OC)CC[C@]3(C)[C@@H](CC[C@@H]4[C@@]5(C)CCCNC(C)(C)[C@@H]5CC[C@]43C)[C@@H]12`, the growth in the assay with SK-MEL-2 melanoma is 94%; with EKVX NSCLC, 88.2%; in the assay with SN12C renal it was 92.1%; in the assay with UO-31 renal, 57.7%; in the assay on TK-10 renal, 90.4%; with ACHN renal it was 88.2%. The growth in the assay with CAKI-1 renal was 73.3%; in the assay on CCRF-CEM leukemia, 84%; in the assay on MOLT-4 leukemia it was 76.9%; with SR leukemia, 54.5%; with RPMI-8226 leukemia, 75.7%; in the assay with OVCAR-8 ovarian, 89.6%. Further, the growth is 86.4% with OVCAR-5 ovarian; 88.1% in the assay on OVCAR-4 ovarian; 95.8% in the assay on SK-OV-3 ovarian; 65.3% in the assay on IGROV1 ovarian; 74.4% in the assay on OVCAR-3 ovarian; 87.4% in the assay on HS 578T breast. Besides, the growth in the assay with NCI/ADR-RES ovarian was 98.8%.
In the case of `C#CCOc1cccc(-c2ncnc3cc(NC(=O)CCl)ccc23)c1`, the growth in the assay on SK-MEL-2 melanoma was -4.29% (active); with EKVX NSCLC it was 11%; with SN12C renal, -65.8% (active); in the assay with UO-31 renal it was -93.7% (active); in the assay with TK-10 renal, 11.8%; in the assay with ACHN renal, -99.6% (active). The growth with CAKI-1 renal was -94.4% (active); in the assay on CCRF-CEM leukemia, -15.6% (active); in the assay on MOLT-4 leukemia, -6.64% (active); in the assay with SR leukemia it was -11.5% (active); with RPMI-8226 leukemia, -38.1% (active); in the assay with OVCAR-8 ovarian, -5.91% (active). The growth in the assay on OVCAR-5 ovarian was -47.3% (active); with OVCAR-4 ovarian it was -25.6% (active); in the assay on SK-OV-3 ovarian it was 51%; in the assay on IGROV1 ovarian it was -54.2% (active); in the assay with OVCAR-3 ovarian, -78.2% (active); with HS 578T breast, 17%. Besides, in the assay with NCI/ADR-RES ovarian, the growth is 1.21% (active).
For `O=c1ccc2c(ccc3ncccc32)o1`, the growth in the assay on SK-MEL-2 melanoma is 112%; with EKVX NSCLC, 118%; with SN12C renal it was 106%; with UO-31 renal it was 77.1%; with TK-10 renal, 105%; in the assay on ACHN renal it was 95.6%. In addition, the growth in the assay on CAKI-1 renal was 90%; in the assay with CCRF-CEM leukemia, 104%; with MOLT-4 leukemia, 92.7%; with SR leukemia it was 103%; with RPMI-8226 leukemia it was 112%; in the assay with OVCAR-8 ovarian, 105%. The growth in the assay with OVCAR-5 ovarian is 104%; in the assay with OVCAR-4 ovarian it was 111%; in the assay with SK-OV-3 ovarian, 104%; in the assay on IGROV1 ovarian it was 109%; in the assay with OVCAR-3 ovarian it was 108%; in the assay on HS 578T breast, 108%. Besides, in the assay with NCI/ADR-RES ovarian, the growth was 106%.
Regarding `C#Cc1ccc(NC(=O)Cc2ccc(/C=C/C(=O)c3nccn3C)cc2)cc1`, the growth in the assay on SK-MEL-2 melanoma was 103%; with EKVX NSCLC, 78.4%; in the assay with SN12C renal it was 68%; in the assay with UO-31 renal, 58.7%; in the assay with TK-10 renal it was 94.9%; in the assay on ACHN renal, 96.5%. In addition, the growth was 47.7% with CAKI-1 renal; 21.4% in the assay on CCRF-CEM leukemia; 40.8% with MOLT-4 leukemia; 20.8% in the assay on SR leukemia; 19.2% with RPMI-8226 leukemia; 26.2% in the assay on OVCAR-8 ovarian. The growth with OVCAR-5 ovarian is 105%; with OVCAR-4 ovarian, 69.9%; in the assay with SK-OV-3 ovarian, 109%; in the assay on IGROV1 ovarian, 52.8%; in the assay with OVCAR-3 ovarian it was 12%; in the assay with HS 578T breast, 35.7%. In addition, in the assay on NCI/ADR-RES ovarian, the growth is 34.5%.
As for `Nc1ncc(-c2ccc3ncnc(N4CCc5cc(F)c(Cl)cc54)c3c2)cc1C(F)(F)F`, the growth was 27.7% in the assay with SK-MEL-2 melanoma; 14.8% in the assay on EKVX NSCLC; 24.8% in the assay with SN12C renal; -2.54% (active) in the assay with UO-31 renal; 9.32% (active) in the assay with TK-10 renal; 17.2% in the assay on ACHN renal. Further, the growth was -8.15% (active) in the assay on CAKI-1 renal; 28.2% with CCRF-CEM leukemia; 8.68% (active) in the assay on MOLT-4 leukemia; -8.86% (active) in the assay on SR leukemia; 16.4% in the assay on RPMI-8226 leukemia; 33.1% in the assay on OVCAR-8 ovarian. Further, the growth in the assay with OVCAR-5 ovarian is 20.8%; in the assay on OVCAR-4 ovarian, 33.4%; in the assay on SK-OV-3 ovarian it was 31.9%; with IGROV1 ovarian, -42.6% (active); in the assay on OVCAR-3 ovarian it was 31.7%; with HS 578T breast, -4.39% (active). For the same compound, the growth in the assay with NCI/ADR-RES ovarian was 19.5%.
With `CC1=NC(=S)NC(c2ccccc2)/C1=C1/CC(c2ccccc2O)NN1` (configuration not stated), the growth in the assay on SK-MEL-2 melanoma was 108%; in the assay with EKVX NSCLC, 95.7%; with SN12C renal, 97.5%; in the assay with UO-31 renal it was 73.1%; with TK-10 renal it was 138%; in the assay on ACHN renal, 101%. Moreover, the growth was 84.8% with CAKI-1 renal; 99.1% with CCRF-CEM leukemia; 99.9% with MOLT-4 leukemia; 97.8% in the assay with SR leukemia; 97.7% in the assay on RPMI-8226 leukemia; 96.6% in the assay with OVCAR-8 ovarian. In addition, the growth with OVCAR-5 ovarian was 101%; in the assay with OVCAR-4 ovarian, 101%; in the assay on SK-OV-3 ovarian it was 98.2%; with IGROV1 ovarian it was 93.2%; in the assay with OVCAR-3 ovarian it was 109%; in the assay on HS 578T breast it was 108%. In the assay with NCI/ADR-RES ovarian, the growth was 104%.
With `COC(=O)c1ccc(-n2cc(CCCOS(=O)(=O)c3ccc(F)cc3)nn2)cc1`, the growth is 101% with SK-MEL-2 melanoma; 101% with EKVX NSCLC; 100% in the assay on SN12C renal; 88.2% in the assay with UO-31 renal; 102% in the assay on TK-10 renal; 101% with ACHN renal. Moreover, the growth is 90.6% in the assay with CAKI-1 renal; 96.8% in the assay with CCRF-CEM leukemia; 95.7% in the assay on MOLT-4 leukemia; 87.4% in the assay with SR leukemia; 97.3% with RPMI-8226 leukemia; 96.2% in the assay on OVCAR-8 ovarian. Moreover, the growth in the assay on OVCAR-5 ovarian was 98.6%; in the assay with OVCAR-4 ovarian it was 94.4%; in the assay on SK-OV-3 ovarian it was 102%; in the assay on IGROV1 ovarian, 102%; in the assay with OVCAR-3 ovarian, 107%; with HS 578T breast, 93.6%. For the same compound, in the assay with NCI/ADR-RES ovarian, the growth is 106%.
